What was measured:
Conditions in all cases: concentration: 1 μM, replicates: in singlicate; n = 1
FGFR4 = system: FGFR4
FGR = system: FGR
FLT1 = system: FLT1
FLT3-autoinhibited = system: FLT3-autoinhibited
FLT3 = system: FLT3
FLT4 = system: FLT4
FRK = system: FRK
FYN = system: FYN
GAK = system: GAK
GCN2(Kin.Dom.2,S808G) = system: T1, GCN2(Kin.Dom.2,S808G)
T1 construct: gene EIF2AK4
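Note: KINOMEscan kinase panel screen.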

Structure (SMILES)	%Inh (FGFR4) [%]	%Inh (FGR) [%]	%Inh (FLT1) [%]	%Inh (FLT3-autoinhibited) [%]	%Inh (FLT3) [%]	%Inh (FLT4) [%]	%Inh (FRK) [%]	%Inh (FYN) [%]	%Inh (GAK) [%]	%Inh (GCN2(Kin.Dom.2,S808G)) [%]
Fc1ccc(-c2ncn(CCCNCc3ccccc3)c2-c2ccncc2)cc1	0	17	0	0	0	22	0	0	0	0
NC(=O)c1sc(-n2cnc3ccccc32)cc1OCc1ccccc1F [GSK1024306]	19	0	40	2	0	27	11	24	24	0
Oc1ccc2ncnc(Nc3ccc(OCc4ccccc4)cc3)c2c1 [GI262866]	66	4	29	0	60	21	0	7	0	15
O=c1cc(N2CCOCC2)nc2n(Cc3cccc(Cl)c3)ccn12 [GSK2296823]	5	15	19	14	0	1	7	0	2	0
Nc1nc(-c2ccccn2)c(-c2ccnc3ccccc23)s1 [GW548057]	0	9	34	0	0	0	0	11	47	0

Source: PMC5540273 (PLoS ONE, 2017)
